Values without a mark were called inactive. Results filed as inconclusive are left out. Where a call stands in place of a potency, no number is given. Active and inactive are the calls of the source. Unless noted, calls come from the whole dose curve; as a rule, active = well fitted curve in the direction sought with a large enough effect; inconclusive = small, poorly fitted or top-dose-only effect, or another doubt; inactive = no such curve, though single readings can be large; an effect the other way counts as inactive or inconclusive. Residues, ends and D or L forms follow the SMILES beside them. *: point of attachment. Cbz = O=C(OCc1ccccc1)*
Experiments:
[1] = P-glycoprotein substrates identified in KB-8-5-11 adenocarcinoma cell line, qHTS therapeutic library screen (AID 1346987); note: nearly all actives have a fitted effect of over 65% in size; note: potency is the fitted concentration of half-maximal effect
Summary of the method: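 KB-8-5-11, a colchicine-selected P-gp-overexpressing KB-3-1 subline, was grown without colchicine for the assay. Cells were seeded at 500 cells/well, dosed in concentration-response and incubated 72 h at 37 degree C, 5% CO2. Viability was read by CellTiter-Glo luminescence.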

[2] = Natriuretic polypeptide receptor (hNpr1) antagonism - Pilot counterscreen GloSensor control cell line (AID 1347045; calls by dose curve; note: series mostly up to about 38 µM)
Summary of the method: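 HEK293 cGMP GloSensor cells preloaded 2 h with 2% GloSensor reagent, then compound 30 min before baseline luminescence read. Stimulated with 50 uM sodium nitroprusside, 20 min at room temperature, then read again; counterscreen for Npr1 antagonism.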

[3] = biological target: Atrial natriuretic peptide receptor 1 (Homo sapiens) (UniProt P16066); test: Natriuretic polypeptide receptor (hNpr1) antagonism - Pilot screen (AID 1347049; calls by dose curve;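 note: agonist-evoked cGMP luminescence read 20 min after hNppA addition; series mostly up to about 58 µM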)
Summary of the method: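 Readout is cGMP-driven firefly luciferase luminescence in HEK293 cells carrying hNpr1 and a PDE5-domain GloSensor, read before and 20 min after 0.1 nM hNppA stimulation. Cells had 2% substrate reagent for 2 h and test compound for 30 min.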

[4] = biological target: Atrial natriuretic peptide receptor 2 (Homo sapiens) (UniProt P20594); test: Natriuretic polypeptide receptor (hNpr2) antagonism - Pilot subtype selectivity assay (AID 1347050; calls by dose curve)
Summary of the method: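 Pilot selectivity screen against hNpr2: HEK293 cGMP-sensor cells are treated with LOPAC1280 compounds, then with hNppC peptide at 1 nM final. The cGMP-driven luminescence change over 20 min at room temperature is the read-out.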

[5] = biological target: Parathyroid hormone/parathyroid hormone-related peptide receptor (Homo sapiens) (UniProt Q03431); test: qHTS for PTHR1 Agonists: Optimization Screen against the NCGC LOPAC library (AID 1347079);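 note: GloSensor cAMP luminescence in HEK-293 GP2 cells expressing human PTHR1 with IBMX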
Summary of the method: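 Agonist readout: GloSensor cAMP luminescence, read after 15 min at room temperature. HEK-293-derived GP2 line carries PTHR1; compounds tested as a titration for 1 hr at 37C in presence of IBMX. M-PTH (1-15) served as control.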

[6] = qHTS of pediatric cancer cell lines to identify multiple opportunities for drug repurposing: Primary screen for TC32 cells (AID 1347089); note: nearly all actives have a fitted effect of over 60% in size; note: potency is the fitted concentration of half-maximal effect
Summary of the method: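 Luminescent ATP read-out (CellTiter-Glo) of metabolically active TC32 cells after 48 h exposure. Concentration-response curves came from 11-point (MIPE, 0.78 nM–46 µM) or 8-point (NPC, 0.59 nM–46 µM) primary titrations; follow-up used 11 points.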

[7] = qHTS of pediatric cancer cell lines to identify multiple opportunities for drug repurposing: Primary screen for DAOY cells (AID 1347090); note: nearly all actives have a fitted effect of over 55% in size; note: potency is the fitted concentration of half-maximal effect
Summary of the method: (§1)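 Cell viability, CellTiter-Glo luminescence; 500-1,000 cells/well, 8- or 11-point titration, 48 h compound exposure at 37 degrees C, 5% CO2. Controls: DMSO neutral, bortezomib 2.3 µM final as positive.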

[8] = qHTS of pediatric cancer cell lines to identify multiple opportunities for drug repurposing: Primary screen for SJ-GBM2 cells (AID 1347091); note: potency is the fitted concentration of half-maximal effect
Summary of the method: as §1

[9] = qHTS of pediatric cancer cell lines to identify multiple opportunities for drug repurposing: Primary screen for A673 cells (AID 1347092); note: nearly all actives have a fitted effect of over 45% in size; note: potency is the fitted concentration of half-maximal effect
Summary of the method: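 Cell viability of A673 measured by CellTiter-Glo ATP luminescence after 48 hours compound exposure. Dilution series spanned 0.78 nM to 46 µM (MIPE, 11-point) or 0.59 nM to 46 µM (NPC, 8-point); bortezomib 2.3 uM positive control.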

[10] = qHTS of pediatric cancer cell lines to identify multiple opportunities for drug repurposing: Primary screen for SK-N-MC cells (AID 1347093); note: potency is the fitted concentration of half-maximal effect
Summary of the method: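 Metabolically active cells were quantified by ATP-dependent luminescence (CellTiter-Glo, 15 min at room temperature) following 48 h treatment. Cells had been plated at 500-1,000 per well and settled for 5 h beforehand.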

[11] = qHTS of pediatric cancer cell lines to identify multiple opportunities for drug repurposing: Primary screen for BT-37 cells (AID 1347094); note: potency is the fitted concentration of half-maximal effect
Summary of the method: (§2)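 500-1,000 cells/well; 5 h pre-incubation 37 °C/5% CO2; compound pinned; 48 h; CellTiter-Glo, 15 min RT; luminescence. MIPE 11-pt from 0.78 nM, NPC 8-pt from 0.59 nM final. Bortezomib 2.3 µM final as positive control.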

[12] = qHTS of pediatric cancer cell lines to identify multiple opportunities for drug repurposing: Primary screen for NB-EBc1 cells (AID 1347095); note: potency is the fitted concentration of half-maximal effect
Summary of the method: as §2

[13] = qHTS of pediatric cancer cell lines to identify multiple opportunities for drug repurposing: Primary screen for U-2 OS cells (AID 1347096); note: nearly all actives have a fitted effect of over 50% in size; note: potency is the fitted concentration of half-maximal effect
Summary of the method: (§3)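 Cells (500-1,000/well) rested 5 h, then received compounds for 48 h; metabolically active cells were measured by CellTiter-Glo luminescence. Final concentrations spanned up to 46 µM (MIPE, 11-point) or 0.59 nM-46 µM (NPC, 8-point) in primary screens, 11-point in follow-ups.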

[14] = qHTS of pediatric cancer cell lines to identify multiple opportunities for drug repurposing: Primary screen for Saos-2 cells (AID 1347097); note: nearly all actives have a fitted effect of over 40% in size; note: potency is the fitted concentration of half-maximal effect
Summary of the method: as §2

[15] = qHTS of pediatric cancer cell lines to identify multiple opportunities for drug repurposing: Primary screen for SK-N-SH cells (AID 1347098); note: nearly all actives have a fitted effect of over 65% in size; note: potency is the fitted concentration of half-maximal effect
Summary of the method: as §3

[16] = qHTS of pediatric cancer cell lines to identify multiple opportunities for drug repurposing: Primary screen for NB1643 cells (AID 1347099); note: nearly all actives have a fitted effect of over 50% in size; note: potency is the fitted concentration of half-maximal effect
Summary of the method: as §2

[17] = qHTS of pediatric cancer cell lines to identify multiple opportunities for drug repurposing: Primary screen for LAN-5 cells (AID 1347100); note: potency is the fitted concentration of half-maximal effect
Summary of the method: as §3

[18] = qHTS of pediatric cancer cell lines to identify multiple opportunities for drug repurposing: Primary screen for BT-12 cells (AID 1347101); note: nearly all actives have a fitted effect of over 25% in size; note: potency is the fitted concentration of half-maximal effect
Summary of the method: as §3

[19] = qHTS of pediatric cancer cell lines to identify multiple opportunities for drug repurposing: Primary screen for Rh18 cells (AID 1347102); note: nearly all actives have a fitted effect of over 65% in size; note: potency is the fitted concentration of half-maximal effect
Summary of the method: as §3

[20] = NS1 protein of Zika virus - qHTS assay to identify small molecule inhibitors in human HEK 293 cells (AID 1347053); note: nearly all actives have a fitted effect of over 55% in size; note: potency is the fitted concentration of half-maximal effect
Summary of the method: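 HEK 293; 20 h pre-culture, 37 C/5% CO2; cpd 1 h pre-infection; ZIKV MR766, MOI = 0.5, 24 h, 37 C; TR-FRET NS1 readout (two anti-NS1 Abs); norm. to no-virus vs infected.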

Atrial natriuretic peptide receptor 2 (Homo sapiens), sequence (P20594 whole entry, looked up): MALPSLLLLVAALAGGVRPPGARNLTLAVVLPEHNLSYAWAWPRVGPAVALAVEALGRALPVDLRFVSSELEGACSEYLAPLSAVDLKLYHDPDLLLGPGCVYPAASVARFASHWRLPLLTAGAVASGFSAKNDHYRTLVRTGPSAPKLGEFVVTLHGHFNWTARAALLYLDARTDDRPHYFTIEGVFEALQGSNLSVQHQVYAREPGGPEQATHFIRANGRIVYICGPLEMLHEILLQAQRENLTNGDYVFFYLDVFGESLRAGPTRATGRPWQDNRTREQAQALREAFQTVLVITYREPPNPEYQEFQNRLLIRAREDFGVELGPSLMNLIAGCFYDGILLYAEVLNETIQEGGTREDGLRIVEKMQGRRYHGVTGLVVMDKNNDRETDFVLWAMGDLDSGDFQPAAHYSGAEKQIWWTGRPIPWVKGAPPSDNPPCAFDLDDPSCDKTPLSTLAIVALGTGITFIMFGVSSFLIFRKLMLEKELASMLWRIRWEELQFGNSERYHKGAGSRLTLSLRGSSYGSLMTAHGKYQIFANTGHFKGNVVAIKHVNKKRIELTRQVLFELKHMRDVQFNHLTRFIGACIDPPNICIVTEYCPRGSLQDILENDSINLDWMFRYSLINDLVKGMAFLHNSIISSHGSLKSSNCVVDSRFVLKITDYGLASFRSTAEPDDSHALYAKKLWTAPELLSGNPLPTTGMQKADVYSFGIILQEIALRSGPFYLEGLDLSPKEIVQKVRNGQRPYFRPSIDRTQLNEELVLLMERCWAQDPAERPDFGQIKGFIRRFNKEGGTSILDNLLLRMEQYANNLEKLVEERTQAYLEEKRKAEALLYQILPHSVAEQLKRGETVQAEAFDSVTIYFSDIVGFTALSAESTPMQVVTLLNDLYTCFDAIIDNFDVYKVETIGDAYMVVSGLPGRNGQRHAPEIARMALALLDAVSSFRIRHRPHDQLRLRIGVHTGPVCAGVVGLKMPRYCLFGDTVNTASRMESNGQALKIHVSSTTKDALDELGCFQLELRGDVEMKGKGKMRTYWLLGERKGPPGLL
Parathyroid hormone/parathyroid hormone-related peptide receptor (Homo sapiens), sequence (Q03431 whole entry, looked up): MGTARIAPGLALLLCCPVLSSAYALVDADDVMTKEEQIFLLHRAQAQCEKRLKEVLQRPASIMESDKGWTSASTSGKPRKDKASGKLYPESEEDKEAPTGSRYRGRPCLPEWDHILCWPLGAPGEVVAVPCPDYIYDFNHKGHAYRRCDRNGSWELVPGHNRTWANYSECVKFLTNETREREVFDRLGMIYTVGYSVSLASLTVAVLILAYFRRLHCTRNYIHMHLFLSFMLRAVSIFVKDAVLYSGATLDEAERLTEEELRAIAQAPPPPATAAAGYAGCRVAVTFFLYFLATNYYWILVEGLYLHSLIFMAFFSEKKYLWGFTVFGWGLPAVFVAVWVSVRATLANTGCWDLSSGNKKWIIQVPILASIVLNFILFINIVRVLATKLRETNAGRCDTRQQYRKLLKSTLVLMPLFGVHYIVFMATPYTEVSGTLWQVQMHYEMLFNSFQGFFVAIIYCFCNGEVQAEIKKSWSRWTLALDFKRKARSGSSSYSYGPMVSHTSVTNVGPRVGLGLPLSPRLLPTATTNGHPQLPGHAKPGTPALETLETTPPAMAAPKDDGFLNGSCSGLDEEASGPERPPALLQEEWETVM
Atrial natriuretic peptide receptor 1 (Homo sapiens), sequence (P16066 whole entry, looked up): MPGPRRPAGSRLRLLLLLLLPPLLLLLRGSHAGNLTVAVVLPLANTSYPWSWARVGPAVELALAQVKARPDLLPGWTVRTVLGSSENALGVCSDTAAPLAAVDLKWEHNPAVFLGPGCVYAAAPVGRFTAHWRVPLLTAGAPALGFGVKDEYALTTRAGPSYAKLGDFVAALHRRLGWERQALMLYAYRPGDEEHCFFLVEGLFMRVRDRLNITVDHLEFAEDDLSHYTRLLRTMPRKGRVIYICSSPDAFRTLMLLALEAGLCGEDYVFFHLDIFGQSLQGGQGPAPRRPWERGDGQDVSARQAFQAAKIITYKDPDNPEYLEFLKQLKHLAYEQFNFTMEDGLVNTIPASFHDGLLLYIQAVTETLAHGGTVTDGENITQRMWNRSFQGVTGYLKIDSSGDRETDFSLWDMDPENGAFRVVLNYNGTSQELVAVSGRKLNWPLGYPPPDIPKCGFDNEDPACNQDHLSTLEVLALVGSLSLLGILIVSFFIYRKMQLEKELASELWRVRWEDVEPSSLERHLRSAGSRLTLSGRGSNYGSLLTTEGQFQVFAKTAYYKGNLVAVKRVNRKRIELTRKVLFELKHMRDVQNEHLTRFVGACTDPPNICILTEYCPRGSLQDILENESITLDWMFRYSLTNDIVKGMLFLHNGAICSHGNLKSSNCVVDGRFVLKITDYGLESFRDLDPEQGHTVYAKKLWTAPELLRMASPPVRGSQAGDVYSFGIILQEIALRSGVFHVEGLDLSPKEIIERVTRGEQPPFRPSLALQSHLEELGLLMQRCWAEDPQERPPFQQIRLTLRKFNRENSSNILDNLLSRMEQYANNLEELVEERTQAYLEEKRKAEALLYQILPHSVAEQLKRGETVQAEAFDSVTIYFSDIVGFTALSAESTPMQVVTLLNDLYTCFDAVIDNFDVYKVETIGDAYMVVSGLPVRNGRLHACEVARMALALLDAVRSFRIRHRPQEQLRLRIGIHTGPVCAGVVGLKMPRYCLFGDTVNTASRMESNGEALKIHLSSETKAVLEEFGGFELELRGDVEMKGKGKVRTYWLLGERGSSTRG

Structure (SMILES) | Potency [1] | outcome [2] | outcome [3] | outcome [4] | outcome [5] | Potency [6] | Potency [7] | Potency [8] | Potency [9] | Potency [10] | Potency [11] | Potency [12] | Potency [13] | Potency [14] | Potency [15] | Potency [16] | Potency [17] | Potency [18] | Potency [19] | Potency [20]
COc1ccc2cc([S+]([O-])Cc3ncc(C)c(OC)c3C)nc2c1 | inactive | inactive | inactive | inactive | inactive | inactive | inactive | inactive | inactive | inactive | inactive | inactive | inactive | inactive | inactive | inactive | inactive | inactive | inactive | 
C[C@@]12C[C@@]3(O)O[C@@H](O1)[C@]1(COC(=O)c4ccccc4)[C@@H]3C[C@@]12O[C@@H]1O[C@H](CO)[C@@H](O)[C@H](O)[C@@H]1O | inactive |  |  |  |  | inactive | inactive | inactive | inactive | inactive | inactive | inactive | inactive | inactive | inactive | inactive | inactive | inactive | inactive | inactive
O=[N+]([O-])c1cn2c(n1)OC[C@@H](OCc1ccc(OC(F)(F)F)cc1)C2 | inactive |  |  |  |  | inactive | inactive | inactive | inactive | inactive | inactive | inactive | inactive | inactive |  | inactive | inactive |  |  | inactive
CC(C)C[C@@H](C=O)NC(=O)[C@H](CC(C)C)NC(=O)[C@H](CC(C)C)NC(=O)OCc1ccccc1 (Cbz-Leu-Leu-Leu-aldehyde) | 5260 nM (active) |  |  |  |  | 2340 nM (active) | 743 nM (active) | 105 nM (active) | 235 nM (active) | 83.3 nM (active) | 863 nM (active) | 166 nM (active) | 935 nM (active) | 743 nM (active) | 857 nM (active) | 372 nM (active) | 662 nM (active) | 1530 nM (active) | 1320 nM (active) | 1660 nM (active)
O=S(=O)(O)CCSSCCS(=O)(=O)O | inactive |  |  |  |  | inactive | inactive | inactive | inactive | 10500 nM (active) | inactive | inactive | inactive | inactive |  | 23500 nM (active) | inactive |  | inactive | inactive
Nc1ccn(C2CO[C@H](CO)O2)c(=O)n1 (some centres undefined) | inactive |  |  |  |  | inactive | inactive | inactive | inactive | inactive | inactive | inactive | inactive | inactive | inactive | inactive | inactive | inactive | inactive | inactive

— PubChem BioAssay (NCATS)
